This note sets out measurements from PubChem BioAssay AID620 (Sanford-Burnham Center for Chemical Genomics, 2007).

Molecules are shown by their SMILES. Among all 87,000 compounds or so, about 360 (0.41%) were called active. Shown is part of a subset that was picked to be rich in actives. Values without a mark were called inactive. Rule as the data show it: active = cytotoxicity above about 50%; inactive = the rest.

This experiment is described as follows: cytotoxicity in HT1080 fibrosarcoma cells, cell-based, fluorescence readout (AID 620).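 Also: cells exposed to compound overnight then 4 h with Alamar Blue; 0% = vehicle DMSO and 100% = killing control.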 Conditions: HT1080 viability, at 10 µM, hits give high values.
Consider `Cc1cc(NC(=O)CSc2nnc3c(C)cc4c(C)ccc(C)c4n23)no1`, for which the cytotoxicity was 58.9% (active).
For `COCCNC(=O)c1cc2c(=O)n3cccc(C)c3nc2n(Cc2ccncc2)c1=N`, the cytotoxicity was 17.6%.
For `N#Cc1cn(CCCOc2ccccc2)c2ccccc12` the value was 24.2%; for `COc1ccc(C(C)=O)cc1COC(=O)c1c(C)noc1C`, 14%.
On to `COc1ccc(C(=O)n2c(-c3ccco3)nc3ccccc32)cc1`, for which the cytotoxicity is 56.2% (active).
For `CC(C)(C)N(Cc1ccccc1)C(=O)c1ccc2c(c1)OCCO2` the value was -6.6%.
Turning to `COc1ccc(OC)c(NC(=O)CN2C(=O)c3ccccc3S2(=O)=O)c1`, the cytotoxicity was -3.4%.
Take `N=c1n(CCN2CCOCC2)c2ccccc2n1CC(=O)c1ccc(Cl)c(Cl)c1`: the cytotoxicity was 80.5% (active).
For `CC(C(=O)OCc1nnc(-c2ccccc2)o1)N1C(=O)c2ccccc2C1=O` (centres undefined), the cytotoxicity is 4.5%.
`COC(=O)Nc1cc(C)nc2ccccc12`: the cytotoxicity is -9.1%.
As for `CCN(CC)S(=O)(=O)c1ccc(Br)c(OC)c1`, the cytotoxicity is -1.2%.
As for `CC(C)Cc1nnc(NC(=O)CC(=O)Nc2ccccc2C(=O)O)s1`, the cytotoxicity is -4.8%.
For the compound `Cc1ccnc(NC(=O)c2cc(-n3cnnc3)ccc2Cl)c1`, the cytotoxicity was 12.1%.
For `CCN(CC)Cc1c(-c2ccccc2)[nH]c2ccc(C)cc2c1=O` the value was 5.1%; for `CN(C)/C=C(\C(=O)c1ccc(Cl)cc1)c1nnnn1-c1ccc(Cl)cc1`, 5.8%.
Take `CCc1cccc(CC)c1NC(=O)CN1CC(C)SC1=NC1CCCCC1` (centres undefined): the cytotoxicity is -4.4%.
For `COc1cc(NC(=O)C2CCCO2)c(C(=O)O)cc1OC` (centres undefined) the value was 6.7%; for `Cc1cc(NC(=O)CSc2nnc3c(C)cc4cc(C)c(C)cc4n23)no1`, 11.9%; for `O=c1nc(N2CCOCC2)ccn1Cc1ccc(Br)cc1`, -6.8%.
For the compound `CCCCCC(=O)OC(CN1CCCCC1)CN1CCCC1=O` (centres undefined), the cytotoxicity is 6.6%.
For `CCCOCCOC(=O)c1[nH]c2c(c1C)C(=O)CC(c1cc(OC)ccc1OC)C2` (centres undefined) the value was 1.3%; for `CC(C)COc1ccc(CNC(=S)N/N=C/c2ccc([N+](=O)[O-])cc2)cc1`, -12.7%; for `COC(=O)C1=[N+]([O-])OC(C(=O)OC)C1c1c[nH]c2ccccc12` (centres undefined), 41.5%.
For `CCOC(=O)c1[nH]c(C)c(C(=O)Nc2ccccc2F)c1C` the value was 44.7%.
Consider `Cc1[nH]nc2c1C(C(C)C)C(C#N)=C(N)O2` (centres undefined), for which the cytotoxicity was 11.3%.
For `CN=C1SC(CC(=O)Nc2sc3c(c2C#N)CCCC3)C(=O)N1C` (centres undefined) the value was 1.2%; for `COc1ccc(OC)c(C2=Nn3c(nnc3-c3ccncc3)SC2)c1`, 2.2%; for `CN1C(=O)CSc2ccc(NC(=O)N3CCc4ccccc43)cc21`, 64.2% (active).
On to `CC(=O)O[C@@]12CO[C@@H]1C[C@H](O)[C@@]1(C)C(=O)[C@H](O)C3=C(C)[C@@H](OC(=O)[C@H](O)[C@@H](NC(=O)OC(C)(C)C)c4ccccc4)C[C@](O)([C@@H](OC(=O)c4ccccc4)[C@H]21)C3(C)C`, for which the cytotoxicity was 53.7% (active).
For `COc1cc(C(=O)N2CCN(C(=O)c3ccccc3)CC2)cc(OC)c1OC` the value was -2.8%.
For `CCOc1ccccc1-n1c(SCC(N)=O)nnc1-c1cccnc1` the value was 7.9%.
For `COc1ccc(NC(=O)Nc2ncccc2C)cc1` the value was 0.5%; for `O=[N+]([O-])/C(C(Cl)=C(Cl)Cl)=C(\Nc1ccc(F)cc1)n1cncn1`, 10.6%; for `Fc1ccc(-c2nnc(CN3CCN(c4ncc(C(F)(F)F)cc4Cl)CC3)o2)cc1`, -2.5%.
`CCCCOc1ccccc1NC(=O)Cn1c(-c2nonc2N)nc2ccccc21`: the cytotoxicity was 24.5%.
For `COC(=O)CSc1nc(-c2ccc(F)cc2)cc(C(F)(F)F)n1` the value was -10%; for `CC1=CC(=O)C=C(C)C1=NOS(=O)(=O)c1ccccc1`, 51.3% (active); for `CCOc1ccc(Br)cc1/C(C)=N\NC1=NCCN1`, 12.3%.
`Cn1c(SCC(=O)NC2CCCC2)nnc1-c1ccc(S(=O)(=O)N2CCOCC2)cc1`: the cytotoxicity is 4.3%.
Regarding `COc1cccc(Oc2nnnn2-c2ccccc2)c1`, the cytotoxicity is -0.2%.
For `Cc1c(C(=O)Nc2ccc(-n3cnnn3)cc2)oc2ccccc12` the value was 26.2%; for `N#CC(c1ccc(Cl)cc1)c1ccc2c(C(F)(F)F)cc(C(F)(F)F)nc2n1` (centres undefined), 51.3% (active).
For `CSc1nc(-c2ccc(Cl)cc2)nn1S(=O)(=O)c1ccc(Cl)cc1`, the cytotoxicity was -13%.
For the compound `CCOC(=O)c1[nH]c(C)c(C(=O)c2cc(F)ccc2F)c1C`, the cytotoxicity was 57.2% (active).
For `Cc1ccccc1-n1c(SCC(=O)N2CCN(c3ccccc3)CC2)nnc1-c1ccncc1` the value was -3.7%; for `O=C1CCC(=O)N1c1ccccc1-c1ccccc1`, -0.5%; for `COc1ccccc1N1CCN(c2ncnc3c2oc2ccccc23)CC1`, -2.5%.
For `O=C(CNC(=O)c1ccc(Br)o1)Nc1cccc(-c2cnc3ccccc3n2)c1` the value was -7.7%; for `Clc1ccc2c(c1)C1=C(C(c3ccncc3)O2)C(c2ccc(Br)cc2)n2ncnc2N1` (centres undefined), 50.7% (active).
Regarding `Cc1ccc2[nH]c(-c3ccccc3)cc(=O)c2c1`, the cytotoxicity was 71.1% (active).
`Cn1c(=N)n(CC(O)c2cccc3ccccc23)c2ccccc21` (centres undefined): the cytotoxicity is 57.8% (active).
As for `COc1ccc(C)c(S(=O)(=O)Nc2ccc(OCC(=O)O)cc2)c1`, the cytotoxicity is -3.4%.
For `CC(CN1CCCCC1)OC(=O)Cc1ccc(Cl)cc1` (centres undefined) the value was -6.9%; for `O=c1oc2c(CN3CCOCC3)c(O)c(Cl)cc2c2c1CCC2`, 7.1%; for `Cc1c(C(=O)OC2CCC(C)CC2)[nH]c2c1C(=O)CCC2` (centres undefined), 0.6%.
For `O=C(COc1ncnc2ccccc12)NC1CCS(=O)(=O)C1` (centres undefined), the cytotoxicity was 0.3%.
Consider `COc1ccc(-n2cnc3cc(NCc4cccs4)ccc32)cc1`, for which the cytotoxicity is 1.1%.
Consider `CCOc1ccc(C(=O)N2CCCC2)cc1OC`, for which the cytotoxicity was 4.1%.
For `CCOC(=O)C1=C(C)NC2=C(C(=O)CC(c3cccs3)C2)C1c1cccs1` (centres undefined) the value was 5.7%.
For `OC(CNCCc1ccccc1)c1ccccc1` (centres undefined) the value was -2.3%; for `Cc1ccc2nc(SCC(=O)Nc3cc(C(F)(F)F)ccc3N3CCOCC3)[nH]c2c1`, 62.5% (active).
For `CCC(C)NS(=O)(=O)c1ccc(-c2csnn2)s1` (centres undefined) the value was -2.6%.
On to `CCc1ccc(C2(O)CC(C(F)(F)F)=NN2C(=O)Cc2ccc([N+](=O)[O-])cc2)cc1` (centres undefined), for which the cytotoxicity is 2.2%.
For `O=C(CCn1c(=S)[nH]c2ccccc2c1=O)N1CCOCC1` the value was -2.8%; for `CCOc1ccccc1C1CC(=O)Nc2cc3c(cc21)OCCO3` (centres undefined), 68.1% (active).
For `CCOc1c(OC)cccc1C1CC(=O)Nc2cc(OC)c(OC)cc21` (centres undefined) the value was -2.2%.
For `CCCn1c(=O)c2ccccc2n2c(SCC(=O)c3cc(C)n(CC4CCCO4)c3C)nnc12` (centres undefined) the value was 6.6%; for `CCCCOC(=O)Cn1c(=N)n(CCN2CCOCC2)c2ccccc21`, -3.2%.
As for `COc1ccc(OC)c(C2=Nn3c(nnc3-c3cc(OC)c(OC)c(OC)c3)SC2)c1`, the cytotoxicity was 64.1% (active).
For `O=C1C(=O)c2ccc(-c3ccccc3)cc2-c2ccccc21` the value was 47.5%; for `COc1ccc(OC)c(S(=O)(=O)N2c3ccccc3CC2C)c1` (centres undefined), 10.1%; for `Cc1oc2c(c1C(=O)c1ccccc1)C(=O)C(=O)c1ccccc1-2`, 107% (active).
Turning to `Fc1ccc(Br)cc1C1C=C(c2ccc(Br)cc2)Nc2ncnn21` (centres undefined), the cytotoxicity is -11.5%.
For `O=C1CN(C(=O)c2ccccc2)c2ccccc2N1` the value was 1.9%.
For `CCCOc1c(OC)cccc1C1CC(=O)Nc2cc3c(cc21)OCCO3` (centres undefined) the value was -3.5%; for `CCOC(=O)Nc1cccc(Nc2ccccc2)c1`, -3.2%.
Turning to `O=C(O)CCC(=O)c1c[nH]c2ccccc12`, the cytotoxicity is -4.6%.
For `O=C(NCC(c1cccs1)N1CCOCC1)c1ccc(Cl)s1` (centres undefined) the value was 62.9% (active); for `CC(=O)N(c1ccc(Cl)cc1)c1c[nH]c2ccccc12`, 3.1%; for `O=c1cc(-c2ccccc2)[nH]c2ccccc12`, 67.1% (active).
On to `O=C(CN(C(=O)Cn1nnc(-c2cccs2)n1)c1ccc2c(c1)OCCO2)NCC1CCCO1` (centres undefined), for which the cytotoxicity is -1.3%.
For `COC(=O)CN1C(=O)C2(C(C#N)=C(N)Oc3c2c(C)nn3-c2ccccc2)c2ccccc21` (centres undefined) the value was -65.1%; for `CC1(C)CC(=O)C(C2C3=C(CC(C)(C)CC3=O)Oc3ccccc32)=C(O)C1` (centres undefined), -2.6%; for `COc1ccc(C)cc1NC(=O)NC1CCN(Cc2ccccc2)CC1`, 3%.
For `CCCOc1c(OC)cccc1C1CC(=O)Nc2cc3c(cc21)OCO3` (centres undefined) the value was -2.6%; for `Cc1ccc2cc(CN(Cc3ccco3)C(=O)c3cccs3)c(=O)[nH]c2c1`, 59.8% (active).
As for `Cn1cc(/C=N/n2cnc3scc(-c4ccc(Cl)cc4)c3c2=O)c2ccccc21`, the cytotoxicity is 57.8% (active).
For `CC(=O)c1c(C)[nH]c(C(=O)N2CCN(c3ccc(F)cc3)CC2)c1C`, the cytotoxicity is -1.4%.
For `O=S(=O)(c1ccc2c(c1)nc(COc1ccc(Cl)cc1)n2CC1CCCO1)N1CCOCC1` (centres undefined) the value was 96.6% (active); for `COc1ccc(NC(=O)c2ccc(-n3nc(C)cc3C)cc2)cc1OC`, -17.7%.
For `CN(C)CC(=O)c1c[nH]c2ccccc12` the value was -5.2%; for `COc1cc(C#N)ccc1OCC(=O)c1ccc2c(c1)OCCO2`, -5.9%.
For `COc1ccccc1N1CCN(Cc2nc(N)nc(Nc3ccc(C)cc3)n2)CC1` the value was -2.7%.
For `Cc1ccc(S(=O)(=O)Nc2cccc3cccnc23)cc1`, the cytotoxicity was -3%.
